This is a sample that favours compounds with a hit; in the whole collection about 1.8% have one here.
TrxR1 substrate: substrates of rat thioredoxin reductase 1. purified TrxR1 substrate turnover, NADPH consumption readout. 0.01% of 390,000 active. Potency, µM (titrated, usually from 114 µM), inactives show top-dose activity change, negative = substrate turnover. AID 588456; also: % is scaled to controls: 0 for no effect and ±100 for the full control effect; nearly all actives have a fitted effect of over 50% in size
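Rat TrxR1, dispensed at 90 nM, was prereduced with 400 uM NADPH (final) for 5 min at ~22 deg C, then incubated with compound 15 min before 400 uM selenite. A first-read NADPH fluorescence drop versus no-compound background flagged substrates.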
Vif-A3F inh: blocks the Vif interaction with APOBEC3F; HeLa A3F-eYFP + Vif (tagged APOBEC3F with the HIV-1 protein that degrades it), YFP fluorescence increase; Potency, µM (titrated, usually from 46.1 µM), without a hit: at the top dose activity, negative = active; 0.2% of 390,000 active; AID 602313; also: % of control where 0% means no effect; nearly all actives have a fitted effect of over 65% in size
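Fluorescence increase (Ex 488/Em 500-530) after overnight compound treatment at 37 deg C flags inhibition of Vif-driven A3F-eYFP loss in stable HeLa A3F-eYFP/Vif cells seeded overnight beforehand.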
rTrxR1 inhibitor: rat TrxR1 inhibition | recombinant rTrxR1, NADPH fluorescence consumption, selenite substrate | O89049 | Potency, µM (titrated, usually from 114 µM), for the others: top-dose activity change, negative = inhibition, usual class: inhibitors | 1% of 390,000 active; also: % is scaled to controls: 0 for no effect and ±100 for the full control effect; nearly all actives have a fitted effect of over 65% in size
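Rat TrxR1 (90 nM in the dispensed reagent) was pre-reduced with 400 uM NADPH for 5 min at room temperature, then incubated with compound for 15 min. After 400 uM selenite was added, NADPH fluorescence (Ex 340/Em 450 nm) was followed for 8 min.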
VDR inhibitor: inhibitors of human vitamin D receptor | VDR-SRC2-3 peptide fluorescence polarization, 2 h | Potency, µM, inactives show max response, negative = inhibition, actives largely listed as inhibitors | 0.93% of 400,000 active; also: % is scaled to controls: 0 for no effect and ±100 for the full control effect
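Measured by FP: displacement of SRC2-3 coactivator peptide from VDR by library compounds, following a two-hour ambient incubation.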
Vif-APOBEC3G blk: blocks the Vif interaction with human APOBEC3G; 0.076% of 410,000 active; Potency, µM (titrated, usually from 46.1 µM), for the others: at the top dose activity, negative = active, usual class: inhibitors; HeLa A3G-eYFP + Vif (tagged APOBEC3G with the HIV-1 protein that degrades it), YFP fluorescence, overnight; also: % is scaled to controls: 0 for no effect and ±100 for the full control effect; nearly all actives have a fitted effect of over 60% in size
Target sequence (Q9HC16 whole entry, looked up): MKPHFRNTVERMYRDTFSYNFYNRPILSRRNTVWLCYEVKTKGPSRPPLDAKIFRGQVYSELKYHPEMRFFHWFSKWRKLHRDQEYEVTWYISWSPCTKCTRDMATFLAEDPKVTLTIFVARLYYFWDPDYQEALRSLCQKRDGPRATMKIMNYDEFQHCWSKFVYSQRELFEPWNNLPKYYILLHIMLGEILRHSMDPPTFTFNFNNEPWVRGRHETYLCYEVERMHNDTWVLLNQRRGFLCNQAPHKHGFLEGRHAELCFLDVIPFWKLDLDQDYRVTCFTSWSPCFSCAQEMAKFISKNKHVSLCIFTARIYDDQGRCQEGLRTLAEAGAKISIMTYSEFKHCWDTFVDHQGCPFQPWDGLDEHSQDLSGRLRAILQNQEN
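Read-out is eYFP fluorescence (Ex 488/Em 500-530) from Vif-expressing HeLa A3G-eYFP cells; more signal means A3G escaped Vif-mediated degradation. Cells plated overnight, compound pinned in, incubated overnight at 37 deg C.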
An asterisk follows results filed as active; ? = inconclusive; / = not tested or not shown; [ ] = remark or other dose. Calls follow the shape of the dose curve; as a rule, active = well fitted curve in the direction sought with a large enough effect; inconclusive = small, poorly fitted or top-dose-only effect, or another doubt; inactive = no such curve, though single readings can be large; an effect the other way counts as inactive or inconclusive. Potency is read from the fitted curve at half-maximal effect.

SMILES	TrxR1 substrate	Vif-A3F inh	rTrxR1 inhibitor	VDR inhibitor	Vif-APOBEC3G blk
NC(=O)/C=C\C(=O)Nc1cccc(C(F)(F)F)c1	10.5%	-25.1%	25.1µM*	-17.4%	-20.3%
O=C(CSc1nc(=O)n(Cc2ccccn2)c2c1CCC2)Nc1ccccc1	3.8%[0.457 µM]	-4.6%	-3.3%[0.457 µM]	-4.2%	4.4%
Cn1c(/C=C/c2ccc([N+](=O)[O-])o2)nc2ccccc2c1=O	-12.1%	11.2µM*	10µM*	-19.6%	2.82µM*
CC(=O)c1c(O)cccc1O	/	/	/	-16.8%	/
Cc1nn(CCCC(=O)NCCc2ccc(Cl)cc2)c(=O)c2c1sc1ccccc12	3.6%	-5.3%	-4.8%	11.0%	-1.8%
CC(=O)/C=C1/C(=O)Nc2ccccc21	1.9%	3.3%	?	44.7µM*	?
CCN1CCN(C(=O)CS(=O)Cc2nc(-c3cccc(C)c3)oc2C)CC1 (centres undefined)	11.6%	-7.1%	?	2.8%	-4.6%
COc1ccc(-c2sc(N)nc2-c2ccccc2)cc1	2.0%	/	1.0%	-6.7%	-6.3%
CCOc1ccc2c(c1)nc(SCC(=O)c1cccs1)n2C	8.4%	-7.2%	?	?	-3.7%
O=C(COC(=O)C12CC3CC(CC(Br)(C3)C1)C2)NCc1ccco1	3.4%	/	6.6%	-4.9%	-2.1%
CC(C)CSc1nnc2c(n1)[nH]c1ccccc12	3.9%	-1.7%	8.7%	14.1%	-0.4%
O=C(Cn1cc(COc2c(F)c(F)cc(F)c2F)nn1)c1ccc(O)cc1	0.2%	1.2%	50.1µM*	-4.2%	0.1%
NS(=O)(=O)c1ccc(-c2ccc(/C=C3\NC(=S)NC3=O)o2)cc1	2.7%[57.1 µM]	-2.2%	12.6µM*	79.4µM*	1.0%
COc1cc2c(cc1OC)C(Cc1ccc(O)cc1)NCC2 (centres undefined)	6.6%	-2.6%	-29.5%	-14.1%	-5.6%
Oc1ccc(Cl)cc1C1C=C(c2ccc3c(c2)OCO3)NC(c2ccc(Br)cc2)N1 (centres undefined)	-2.4%	/	?	0.8%	2.8%
Cc1c(Cc2ccc3c(c2)OCO3)sc(NC(=O)C2CC2)c1C(N)=O	3.1%	-10.5%	-5.6%	50.1µM*	-14.3%
CCCCCCCCCCCCCCCC[n+]1ccc(C)cc1	-9.9%	/	-28.8%	/	-1.0%
Cc1noc(C)c1CSc1nc2ccccc2c(=O)n1-c1ccccc1	4.4%[57.1 µM]	-1.0%	9.4%[57.1 µM]	-12.2%	3.55µM*
CN(C)c1ccc(C(=C2C=CC(=[N+](C)C)C=C2)c2c(O)c(S(=O)(=O)[O-])cc3cc(S(=O)(=O)O)ccc23)cc1	-8.0%	/	-11.6%	87.7%	1.0%
Cc1cc(O)c(C=O)c2c1C(=O)Oc1c(COC(=O)/C=C/C(=O)O)c(O)c(C(=O)O)c(C)c1O2	/	/	/	6.31µM*	/
O=C(CCS(=O)(=O)c1ccccc1)N1CCN(c2cccc(C(F)(F)F)c2)CC1	-2.2%	3.1%	79.4µM*	5.0%	7.5%
Cc1ccc(OCC(=O)Nc2cc(Cl)ccc2-n2cncn2)c(C)c1	/	?	/	/	-6.6%
COc1ccc(CCNC(=O)CCCOc2ccc(C)cc2)cc1OC	-1.5%	-12.7%	6.2%	50.1µM*	2.9%
COc1ccc(CN2CC[C@H]3C=CC[C@@H](C(=O)Nc4nccs4)[C@H]3C2=O)cc1OC	-5.8%	/	2.1%	/	-2.6%
C=CCOC(=O)C1=C(C)NC(C)=C(C(=O)OCC=C)C1c1cn(-c2ccccc2)nc1-c1ccco1	42.9%	-13.0%	2.0%	0.4%	8.91µM*
SMILES	TrxR1 substrate	Vif-A3F inh	rTrxR1 inhibitor	VDR inhibitor	Vif-APOBEC3G blk
COc1ccc(S(=O)(=O)N2CCN(C(=O)C3COc4ccccc4O3)CC2)cc1 (centres undefined)	-3.5%	0.1%	50.1µM*	3.6%	0.1%
Cc1ccccc1NC(=O)COc1ccccc1C(=O)Nc1ccccc1	4.8%	/	32.2%	/	/
O=C(C[n+]1c(Cl)cc(Cl)c2ccccc21)c1ccccc1	4.7%	/	70.8µM*	/	-25.0%
C[C@@H](Nc1nc(Cl)nc2nc[nH]c12)c1ccccc1	-5.3%	/	3.3%	?	-0.6%
O=C(Nc1ccncc1)C1C(=O)c2ccccc2N(Cc2ccccc2)C1=O (centres undefined)	-0.6%	/	-7.1%	?	3.7%
COc1ccc(C2Nc3ccccc3C(=O)N2c2ccccc2F)cc1COc1ccc(NC(C)=O)cc1 (centres undefined)	47.2%	/	22.5%	-7.0%	-18.6%
CN(Cc1cn(-c2ccccc2)nc1-c1cc2ccccc2o1)C(=O)CCC(=O)O	82.3%	5.0%	21.2%[57.1 µM]	79.4µM*	-1.7%
O=[N+]([O-])c1ccc(O/N=[N+](\[O-])N2CCCC2)c([N+](=O)[O-])c1	-7.2%	/	17.8µM*	/	-14.6%
O=S(=O)(NCC(c1ccco1)S(=O)(=O)c1cccs1)c1ccccc1 (centres undefined)	2.4%[57.1 µM]	1.0%	15.8µM*	7.7%	4.9%
COc1ccc(C(=O)/C=C/c2ccccc2)c(OC)c1	4.8%[57.1 µM]	-1.2%	14.2%[57.1 µM]	-21.9%	?
COc1ccc(-c2nc3n(n2)C(=O)CC(c2ccco2)S3)cc1 (centres undefined)	3.3%	2.6%	14.1µM*	14.1%	0.2%
CCOC(=O)c1cc2c(=O)n3ccccc3nc2n(Cc2ccco2)c1=NC(=O)c1cccc(Br)c1	18.3%[57.1 µM]	?	3.98µM*	-10.6%	-1.7%
CCn1cc(S(=O)(=O)c2ccc(OC)cc2)c(=O)c2cc(F)c(N3CCC(C)CC3)cc21	-0.5%	1.8%	-0.6%	10.5%	1.6%
C=CCc1cccc(/C=N/c2ncccc2O)c1O	11.4%	-1.7%	14.1µM*	-8.2%	0.7%
CN(C)c1ccc(/C=C/c2nccc3ccccc23)cc1	10.5%[0.0914 µM]	/	12.6%	/	11.2µM*
CC(=O)NC(Cc1c(F)c(F)c(F)c(F)c1F)C(=O)NCC(N)C(=O)c1ccccc1 (centres undefined)	-7.1%	/	-11.5%	/	/
CNc1oc(-c2ccc(Cl)cc2)nc1C#N	190.2%	2.3%	39.8µM*	-12.9%	0.1%
COc1ccc(N2C(=O)CC(Sc3n[nH]c(-c4ccccc4)n3)C2=O)cc1 (centres undefined)	4.9%[57.1 µM]	-3.8%	2µM*	-20.7%	0.1%
O=C1C(=Cc2cccn2-c2ccccc2)C(=O)c2ccccc21	-1.1%	28.2µM*	7.2%	-24.5%	?
Cc1cc(O)c(C=O)c2c1C(=O)Oc1c(CO)c(O)c3c(c1O2)C(O)OC3=O (centres undefined)	-6.9%	-2.3%	50.1µM*	17.8µM*	0.1%
CN(C)C(=O)c1ccc(-c2nc(Nc3ccccc3)c3ccccc3n2)cc1	/	/	/	39.8µM*	/
O=C(CCl)Nc1cccc2ncccc12	-4.4%	0.5%	50.1µM*	13.4%	?
